Screening results from PubChem.
An excerpt weighted towards active compounds, which were near 10% of everything screened.
Pf growth 96h – inhibits malaria parasite growth, 96 h; P. falciparum luciferase reporter growth, 96 h; Potency, µM (highest dose often 28.7 µM), for the others: at the highest dose activity change, negative = inhibition, usual class: inhibitors; hit rate 6.9% among 320,000; active means well fitted inhibition curve with a large enough effect; inconclusive means small, poorly fitted or top-dose-only effect, or another doubt; inactive means no such curve, though single readings can be large or run the other way; further: on the % scale 0 is the no-effect control and ±100 the full control effect
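Two parasite generations (96 h, 37 C, 5% CO2) of compound exposure in infected erythrocytes (0.05% parasitemia, 2% hematocrit). Luciferase-reporter P. falciparum; decreased luminescence indicates inhibited growth, aimed at apicoplast-acting delayed death.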
SARS PLpro yeast – SARS-CoV PLP inhibition in yeast; Potency, µM (doses to about 32.9 µM), for inactives: at the highest dose activity, positive = growth rescue, actives largely listed as activators; S. cerevisiae expressing SARS-CoV PLpro, growth rescue; hit rate 0.19% among 330,000; further: 0% is about no effect; nearly all actives have a fitted effect of over 55% in size
Pf growth 48h – P. falciparum growth inhibition at 48 hours (one generation). AID 504832. P. falciparum luciferase growth in erythrocytes, 48 h. Potency, µM (top dose mostly 28.7 µM), without a hit: at the top dose activity change, negative = inhibition, actives largely listed as inhibitors. hit rate 5.9% among 310,000; active means well fitted inhibition curve with a large enough effect; inconclusive means small, poorly fitted or top-dose-only effect, or another doubt; inactive means no such curve, though single readings can be large or run the other way; further: on the % scale 0 is the no-effect control and ±100 the full control effect
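Luminescence readout; reporter = integrated firefly luciferase in P. falciparum. RBC culture at 2% hematocrit, 0.1% parasitemia final, 37 C/5% CO2; decreased signal taken as growth inhibition.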
NS1 inh – inhibitors of influenza NS1 protein function | hit rate 0.4% among 270,000 | Potency, µM (highest dose often 46.1 µM), for inactives: top-dose activity, positive = more growth; further: actives are rising curves; nearly all actives have a fitted effect of over 50% in size
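Growth recovery, yeast-based: influenza A NS1 expressed in S. cerevisiae causes slow growth, and suppressors are detected by OD600. The parent strain without NS1 is used as positive control.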
The depositor's hits bear a star; ? = inconclusive; · = no result shown; ! = repeats disagree; [ ] = dose if it differs, or a comment. Unless noted, the call rests on the fitted dose curve. Potency means the concentration at half of the fitted maximal effect.

SMILES	Pf growth 96h	SARS PLpro yeast	Pf growth 48h	NS1 inh
Cc1cccc(C)c1Nc1nnc(SC(C)C(=O)Nc2c(C)n(C)n(-c3ccccc3)c2=O)s1 (stereo not drawn)	?	2%	-8%	-1%
CCOC(=O)c1cnc2c(Cl)cccc2c1NCCN1CCOCC1	103%	13%	-1%	10%
CCOC(=O)c1c(C(=O)OCC)c(C)n(CCc2ccc(OC)c(OC)c2)c1C	9.3µM*	25%	?	-4%
CC(C)Cn1nc(C(=O)Nc2cccc(S(=O)(=O)N3CCCC3)c2)c2ccccc2c1=O	9.3µM*	4%	12µM*	·
C=CCn1nnnc1-c1cc(Cl)cc(Cl)c1	28%	-4%	?	3%
O=[N+]([O-])c1ccc(N2CCN(S(=O)(=O)c3ccccc3)CC2)cc1NCc1cccnc1	-1%	0%	9.3µM*	14%
CNc1snc(C)c1C(=O)OC(C)C(=O)Nc1ccccc1 (stereo not drawn)	?	-4%	?	·
CCOc1ccc2cc(C#N)c(SCC(=O)N3CCC(C)CC3)nc2c1	29%	1%	9.3µM*	-12%
Cc1nc2ccc(S(=O)(=O)NC(C(=O)NC3CCCC3)C(C)C)cc2s1 (stereo not drawn)	?	-2%	·	?
COc1cccc(NC(=O)CN(C)C(=O)c2cccc(S(=O)(=O)N3CCN(c4ccc(F)cc4)CC3)c2)c1	?	-1%	-20%	·
CC(=O)c1cccc(NS(=O)(=O)c2cc3c(cc2C)NC(=O)CO3)c1	15µM*	0%	17%	5%
CN(C(=O)c1ccccc1C(=O)OCC(=O)c1ccccc1)c1ccccc1	12µM*	5%	?	·
CC(C)CNC(=O)C1CCN(c2ccc(S(=O)(=O)N3CCOCC3)cc2[N+](=O)[O-])CC1	?	3%	?	-7%
O=C(CNC(=O)c1ccccc1Br)N/N=C/c1cc(Br)ccc1O	1%	0%	?	·
O[C@H](CN1CC1)[C@@H](O)CN1CC1	·	·	·	-5%
CC(C)c1ccc(N(CC(=O)NCCCN2CCOCC2)S(=O)(=O)c2ccccc2)cc1	?	-3%	?	·
Nc1nc(N)nc(-c2cccc(Cl)c2)n1	?	1%	71%	·
Cc1nnc(NC(=O)C2CC(=O)N(c3ccccc3)C2)s1 (stereo not drawn)	?	2%	-1%	1%
COc1ccc(CN(C)c2ccc(S(=O)(=O)N3CCN(C)CC3)cc2[N+](=O)[O-])cc1OC	15µM*	-7%	12µM*	·
CCOc1ccc(/C=C/C(=O)Nc2ccc(OC)cc2[N+](=O)[O-])cc1	?	4%	21%	-8%
Cc1oc2c(cc(NS(=O)(=O)c3cccs3)c3ccccc32)c1C(=O)OC(C)C	9.3µM*	13%	?	28%
c1ccc(-c2nnc3sc(-c4csc5c4CCCC5)nn23)cc1	23%	-22%	10µM*	-31%
COc1ccc(C2C(C#N)=C(N)N(c3sc4c(c3C#N)CCCC4)C3=C2C(=O)CC(C)(C)C3)cc1OC (stereo not drawn)	5.2µM*	3%	·	8%
Cc1ccc(-c2csc(N3CCC[C@@H]3C(=O)NCCn3c(-c4ccncc4)nc4ccccc43)n2)cc1	3.3µM*	2%	?	4%
Cc1c(NC(=O)c2ccco2)cccc1C(=O)NN1C(=O)c2ccccc2C1=O	15µM*	1%	41%	·
SMILES	Pf growth 96h	SARS PLpro yeast	Pf growth 48h	NS1 inh
CCCOc1ccc([C@@H]2C3CN(C(=O)OCC)CC=C3C(C#N)=C(N)C2(C#N)C#N)cc1OC (stereo partly drawn)	·	-5%	5.9µM*	-39%
CC(C)(C)N1C(=O)[C@H]2[C@@H](c3ccc(Br)cc3)N3C(=O)N(c4ccccc4)C(=O)[C@@]3(C)[C@H]2C1=O	13µM*	-4%	?	3%
CC12CCC(C(=O)NNc3ccccc3)(OC1=O)C2(C)C (stereo not drawn)	?	0%	11%	-4%
CC(C)(C)c1ccc(OCCC(=O)NCC(c2cccs2)N2CCOCC2)cc1 (stereo not drawn)	?	6%	?	·
Cc1ccc(S(=O)(=O)NC(CC(C)C)C(=O)Nc2ccncc2)cc1 (stereo not drawn)	5.9µM*	-12%	5.2µM*	·
CS(=O)(=O)Nc1ccc(-c2ccc(/C=C3\SC(N)=NC3=O)o2)cc1	3.3µM*	2%	-23%	6%
COc1ccc(CC(=O)c2ccc(OC)c(OC)c2C)cc1OC	10µM*	-10%	?	0%
COc1cccc(S(=O)(=O)NCc2ccc3c(c2)OCO3)c1	-20%	0%	·	-6%
CCCOc1ccc2nc(C)c(CCC)c(SC(=N)N)c2c1	6.6µM*	0%	1.2µM*	0%
CC(=C(CCOP(=O)(O)O)SC(=O)c1ccccc1)N(C=O)Cc1cnc(C)nc1N	-1%[12.8 µM]	·	3%[12.8 µM]	·
COc1ccccc1NC(=S)N(CCc1c(C)[nH]c2ccccc12)Cc1cccs1	?	-10%	?	?
CC(C)Cn1c(SCC(=O)N2CCOCC2)nc2ccccc2c1=O	?	-2%	-5%	·
CC(C)Oc1ccc(C(=O)Nc2ccc(N3CCCC3)cc2)cc1	9.3µM*	-8%	13µM*	?
Cc1c(-c2ccc(O)cc2)nc2nc(-c3ccccc3)c(-c3ccccc3)nn12	2.1µM*	-2%	0.41µM*	-9%
CCCN(CCC)S(=O)(=O)c1ccc(NC(=O)C2CCCO2)cc1 (stereo not drawn)	9.3µM*	6%	?	6%
CCOC(=O)C1(Cc2ccccc2Cl)CCN(C(=O)c2cnccn2)CC1	9.3µM*	0%	7%	-11%
COc1cccc(C2=NOC(C(=O)N3CCOCC3)C2)c1 (stereo not drawn)	1.7µM*	0%	159%	0%
CC(=O)Oc1ccc(OC(C)=O)c2c1CC(C)=C(C)C2	13µM*	-3%	9.3µM*	-40%
Cc1ccc([N+](=O)[O-])cc1-c1[nH]c(-c2ccc(O)c(O)c2)nc1-c1ccccc1	20%	23%	·	24%
COc1ccc(CN2CCN(CCCc3ccccc3)C(CCO)C2)c(OC)c1 (stereo not drawn)	?	2%	-25%	27%
COc1ccccc1CNC(=O)CCCN1C(=O)COc2ccc(C)cc21	9.3µM*	-4%	-19%	-28%
O=C(COc1ccc(Br)cc1CO)Nc1ccc(F)cc1	-11%	-11%	-9%	-2%[9.22 µM]
CN(CCC(=O)O)C1=Nc2ccc(Cl)cc2C(c2ccccc2)=[N+]([O-])C1	·	·	·	-3%
Cc1ccc2nc(Cl)c(/C=N/NC(=O)[C@H]3C[C@@H]3c3ccccc3)cc2c1	2.1µM*	-17%	?	9%
CCC(=O)N1c2ccc(S(=O)(=O)NC3CCCCC3)cc2CC1C (stereo not drawn)	10µM*	4%	0%	9%
CCOC(=O)CC(=O)CSc1nc2c(cc1C#N)CCCCCC2	1.2µM*	-2%	2.3µM*	4%
